# Laboratory results as given in PubChem BioAssay AID2284198 (EPA ToxCast).
# Activity calls are given as the source filed them. How the source made its calls: active means hit-call score of the fitted dose curve at least 0.9, where 1 is the maximum; inactive means score below 0.9.
# Target: human Adenosine Transporter, SLC29A1 (gene 2030) (UniProt Q99808)
# Assay: ERF_TW_TR_hSLC35B3: Eurofins (ERF) Transporter Radioligand Binding LeadHunter Assay for human Adenosine Transporter Antagonism
# Procedure: ERF_TW_TR_hSLC35B3 is a biochemical, single-readout assay that uses extracted gene-proteins in a cell-free assay. Measurements were taken 1 hour after chemical dosing in a 96-well plate. See Adenosine Human Transporter Binding (Antagonist Radioligand) Assay, Panlabs.ERF_TW_TR_hSLC35B3 is an assay component calculated from the ERF_TW_TR_hSLC35B3 assay. It is designed to measure radioligand binding using a type of binding reporter as detected by scintillation counting with radiometry technology.Data from the assay component ERF_TW_TR_hSLC35B3 was analyzed at the assay endpoint, ERF_TW_TR_hSLC35B3, in the positive analysis fitting direction relative to DMSO as the negative control and baseline of activity. Using a type of binding reporter, loss-of-signal activity can be used to understand changes in transporter binding as they relate to gene SLC29A1. To generalize the intended target to other relatable targets, this assay endpoint is annotated to the transporter intended target family, where the subfamily is nucleoside transporter.
# This assay measures binding of [3H]Nitrobenzylthioinosine to sites associated with the transporter of adenosine. Human adenosine transporter membranes are prepared in Tris-HCl buffer pH 7.4. A 24 ug aliquot of membrane is incubated with 0.5 nM [3H]Nitrobenzylthioinosine for 60 minutes at 25C. Non-specific binding is estimated in the presence of 5 uM nitrobenzylthioinosine. Membranes are filtered and washed, the filters are then counted to determine [3H]Nitrobenzylthioinosine specifically bound. Compounds are screened at 10 uM.Test Sample Requirements: Minimum for 1) Screen: 25 ul of 10 mM stock -OR- 1 mg (pre-weighed). 2) Dose Response: 60 ul of 10 mM stock -OR- 1 mg (pre-weighed).
# human Adenosine Transporter, SLC29A1 (gene 2030), sequence (Q99808 whole entry, looked up): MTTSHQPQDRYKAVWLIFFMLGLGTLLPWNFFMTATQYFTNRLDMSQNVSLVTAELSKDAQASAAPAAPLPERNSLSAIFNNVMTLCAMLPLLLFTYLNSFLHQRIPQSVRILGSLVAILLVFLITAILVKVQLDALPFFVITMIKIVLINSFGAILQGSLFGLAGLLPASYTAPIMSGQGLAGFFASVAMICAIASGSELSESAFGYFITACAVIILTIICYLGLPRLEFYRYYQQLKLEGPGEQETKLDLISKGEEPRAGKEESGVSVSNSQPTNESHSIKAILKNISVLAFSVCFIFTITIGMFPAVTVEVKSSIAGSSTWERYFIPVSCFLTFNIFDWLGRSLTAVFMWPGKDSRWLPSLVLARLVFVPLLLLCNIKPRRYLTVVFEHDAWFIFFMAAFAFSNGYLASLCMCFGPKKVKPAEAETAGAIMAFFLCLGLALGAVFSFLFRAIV
row,SMILES,AC50
1,O=C(/C=C/c1ccc(O)cc1)CC(=O)/C=C/c1ccc(O)cc1,153 nM (active)
2,COc1cc(CCC(=O)CC(=O)CCc2ccc(O)c(OC)c2)ccc1O,574 nM (active)
3,COc1cc(/C=C/C(=O)CC(=O)/C=C/c2ccc(O)c(OC)c2)ccc1O,98 nM (active)
